Experiment [1] addresses Peroxisome proliferator-activated receptor delta (Homo sapiens) (UniProt Q03181). The experiment is described as follows: qHTS assay to identify small molecule agonists of the peroxisome proliferator-activated receptor delta (PPARd) signaling pathway (AID 743212; calls by dose curve). In a few lines: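 Read-out: beta-lactamase FRET fluorescence after 2 h room-temperature incubation with LiveBLAzer B/G substrate. Cells were HEK293H carrying a UAS-bla reporter for PPARd, treated at 37 C with DMSO-dissolved compounds.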
(Quantitative high-throughput screening tests each substance at several concentrations.)

A short description of experiment [2]: qHTS assay to identify small molecule antagonists of the peroxisome proliferator-activated receptor delta (PPARd) signaling pathway - cell viability counter screen (AID 743213). Further: nearly all actives have a fitted effect of over 50% in size. In a few lines:
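HEK293H PPARd UAS-bla cells, 5 h pre-incubation, compound + L165041 300 nM final, 17 h 37 C; B/G FRET substrate 2 h RT; then CellTiter-Glo 30 min RT, luminescence.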

The target of experiment [3] is Peroxisome proliferator-activated receptor delta (Homo sapiens) (UniProt Q03181). The experiment is described as follows: qHTS assay to identify small molecule antagonists of the peroxisome proliferator-activated receptor delta (PPARd) signaling pathway (AID 743215; active means well fitted inhibition curve with a large enough effect in the signal ratio in the repeat runs, not every such curve was filed as active; the % refers to the signal ratio;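 further: cells stimulated with agonist L165041 at 300 nM final during compound exposure; series mostly up to about 62 µM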). The method in brief:
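Agonist L165041 (300 nM final) added with compound to PPARd-bla HEK293H UAS-bla reporter cells; 17 h incubation at 37 C. Read-out: LiveBLAzer FRET substrate, 2 h at room temperature, fluorescence intensity.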

The nature of experiment [4]: qHTS assay to identify small molecule agonists of the farnesoid-X-receptor (FXR) signaling pathway - cell viability counter screen (AID 743218). Further: nearly all actives have a fitted effect of over 45% in size. The method in brief: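 Viability counter screen in the same wells: CellTiter-Glo luminescence, 30 min room-temperature incubation, measured after the beta-lactamase read. Cells were GeneBLAzer FXR-UAS-bla HEK 293T, compound-treated 16 h at 37C.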

A short description of experiment [5]: qHTS assay to identify small molecule antagonists of the farnesoid-X-receptor (FXR) signaling pathway - cell viability counter screen (AID 743221; active means well fitted cell-killing curve with a large enough effect in the repeat runs, not every such curve was filed as active; further: nearly all actives have a fitted effect of over 50% in size). In a few lines:
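Quantitative HTS of the Tox21 10K library run in parallel with the beta-lactamase reporter read. HEK 293T cells carrying a UAS-driven bla reporter got compound and 50 uM CDCA (final) for 16 h; ATP-based luminescence followed.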

For experiment [6], the target named is Vitamin D3 receptor (Homo sapiens) (UniProt P11473). The experiment is described as follows: qHTS assay to identify small molecule agonists of the vitamin D receptor (VDR) signaling pathway (AID 743222; calls by dose curve). The method in brief: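 Agonist mode, beta-lactamase reporter: fluorescence from LiveBLAzer B/G FRET substrate (2 h, room temperature) read after 16 h compound treatment at 37 C of VDR-bla cells, which were pre-incubated 4 h after seeding.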
Chain of Vitamin D3 receptor (Homo sapiens) (P11473 whole entry, looked up): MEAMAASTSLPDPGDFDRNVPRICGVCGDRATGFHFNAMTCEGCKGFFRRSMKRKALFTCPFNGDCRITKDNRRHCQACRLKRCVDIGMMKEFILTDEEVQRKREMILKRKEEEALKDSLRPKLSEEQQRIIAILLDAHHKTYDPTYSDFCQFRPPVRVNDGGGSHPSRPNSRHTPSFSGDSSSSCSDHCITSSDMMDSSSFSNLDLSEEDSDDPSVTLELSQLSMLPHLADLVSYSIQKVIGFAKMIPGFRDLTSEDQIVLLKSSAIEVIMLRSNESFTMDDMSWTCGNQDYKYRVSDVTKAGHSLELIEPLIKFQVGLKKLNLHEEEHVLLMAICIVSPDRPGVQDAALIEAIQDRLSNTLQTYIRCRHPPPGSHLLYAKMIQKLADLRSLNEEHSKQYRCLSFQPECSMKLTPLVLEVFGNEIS

Experiment [7] shares this target. The experiment is described as follows: qHTS assay to identify small molecule antagonists of the vitamin D receptor (VDR) signaling pathway (AID 743223; active means well fitted inhibition curve with a large enough effect in the signal ratio in the repeat runs, not every such curve was filed as active; the % refers to the signal ratio). The method in brief: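 Fluorescence from LiveBLAzer B/G FRET substrate, read after 2 h at room temperature, reflects beta-lactamase reporter activity in VDR-bla cells treated 16 h at 37C with compounds and agonist 1alpha,25-dihydroxyvitamin D3 (3 nM final).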

Experiment [8] can be described thus: qHTS assay to identify small molecule agonists of the vitamin D receptor (VDR) signaling pathway - cell viability counter screen (AID 743224). Further: series mostly up to about 63 µM; nearly all actives have a fitted effect of over 50% in size. The method in brief: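 Counter screen run in the same wells as the VDR-bla reporter assay: CellTiter-Glo luminescence, 30 min at room temperature, after 16 h compound treatment at 37C of cells pre-plated for 4 h.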
A short description of experiment [9]: qHTS assay to identify small molecule antagonists of the vitamin D receptor (VDR) signaling pathway - cell viability counter screen (AID 743225). Further: nearly all actives have a fitted effect of over 50% in size. In a few lines: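 Cells (VDR-UAS-bla HEK 293T) are plated, rested 4 h at 37C, dosed with compound and 3 nM final 1-alpha,25-dihydroxy vitamin D3, and incubated 16 h. Viability is taken from CellTiter-Glo luminescence in the reporter wells.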

A short description of experiment [10]: qHTS assay to identify small molecule agonists of the NFkB signaling pathway - cell viability counter screen (AID 1159515; calls by dose curve; further: series mostly up to about 61 µM; nearly all actives have a fitted effect of over 55% in size). The method in brief: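 Read by CellTiter-Glo luminescence (30 min, room temperature) in the wells also used for the beta-lactamase FRET read. ME-180 NFkB-bla cells at 2,000 per well were plated overnight, then exposed to compound for 5 hr at 37 C.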

Experiment [11] in a line: qHTS assay to identify small molecule agonists of the endoplasmic reticulum stress response signaling pathway (AID 1159516; active means well fitted activation curve with a large enough effect in the signal ratio in the repeat runs, not every such curve was filed as active; the % refers to the signal ratio). The method in brief: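 Ratiometric FRET readout (405 nm excitation; 460 and 530 nm emission) of a beta-lactamase gene driven by the ER stress response element, after 2 hr substrate loading. HeLa ESRE-bla cells were seeded overnight and treated with compounds for only 5 hr at 37 C.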

Experiment [12] can be described thus: qHTS assay to identify small molecule agonists of the endoplasmic reticulum stress response signaling pathway - cell viability counter screen (AID 1159517; calls by dose curve). In a few lines:
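Steps: seed 1,500 ESRE-bla HeLa cells per well; incubate overnight at 37 C, 5% CO2; add compounds in DMSO for 5 hr; run FRET substrate 2 hr RT; add CellTiter-Glo, wait 30 min, read luminescence.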

Experiment [13] is described as follows: qHTS assay to identify small molecule antagonists of the retinoid-related orphan receptor gamma (ROR-gamma) signaling pathway - cell viability counter screen (AID 1159520). Further: nearly all actives have a fitted effect of over 50% in size. In a few lines: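 Tet-on ROR gamma CHO cells were given compounds for 2 hr, then doxycycline hyclate at 1 uM final, and incubated 16 hr at 37 C. Viability was measured as ATP content by CellTiter-Glo luminescence.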

Experiment [14] addresses Nuclear receptor ROR-gamma (Homo sapiens) (UniProt P51449). The experiment is described as follows: qHTS assay to identify small molecule antagonists of the retinoid-related orphan receptor gamma (ROR-gamma) signaling pathway (AID 1159521). The method in brief: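 RORγ antagonism is scored from reduced reporter luminescence in Tet-on CHO cells. Induction used 1 uM final doxycycline hyclate for 16 h at 37 C, following a 2 h compound exposure.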

Experiment [15] is described as follows: qHTS assay to identify small molecule agonists of the AP-1 signaling pathway - cell viability counter screen (AID 1159525; calls by dose curve; further: nearly all actives have a fitted effect of over 55% in size). The method in brief:
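Same-well cytotoxicity counter screen of the Tox21 10K library in ME-180 cells. The readout is ATP-dependent luminescence after 5 h compound treatment. Data are normalised to DMSO and tetra n-octyl ammonium bromide controls.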

The nature of experiment [16]: qHTS assay to identify small molecule agonists of the AP-1 signaling pathway (AID 1159526; calls by dose curve).
Experiment [17] concerns the target Retinoic acid receptor RXR-alpha (Homo sapiens) (UniProt P19793). The experiment is described as follows: qHTS assay to identify small molecule agonists of the RXR signaling pathway (AID 1159527; calls by dose curve; further: nearly all actives have a fitted effect of over 35% in size; further: potency means the concentration at half of the fitted maximal effect). In a few lines: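 qHTS of the Tox21 10K library in GeneBLAzer RXR-alpha HEK 293T cells carrying a beta-lactamase reporter […]; 16 hr treatment, 9-cis retinoic acid as agonist control, FRET read-out.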

Experiment [18] is described as follows: qHTS assay to identify small molecule agonists of the RXR signaling pathway - cell viability counter screen (AID 1159529). The method in brief:
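Cell viability is measured by CellTiter-Glo luminescence, 30 min at room temperature, in wells already read for beta-lactamase. Engineered HEK 293T cells (RXR-alpha-UAS-bla) are dosed 16 hr at 37 C. Tetraoctyl ammonium bromide serves as positive control.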

The target of experiment [19] is Bile acid receptor (Homo sapiens) (UniProt Q96RI1). The experiment is described as follows: qHTS assay to identify small molecule antagonists of the farnesoid-X-receptor (FXR) signaling pathway (AID 743217; active means well fitted inhibition curve with a large enough effect in the signal ratio in the repeat runs, not every such curve was filed as active; the % refers to the signal ratio). The method in brief:
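Antagonist mode: chenodeoxycholic acid at 50 uM final stimulates a UAS-driven beta-lactamase reporter in HEK 293T FXR-bla cells during 16 h, 37C compound exposure. Read-out is FRET substrate fluorescence after 2 h at room temperature.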

For experiment [20] the target is unchanged. The experiment is described as follows: qHTS assay to identify small molecule agonists of the farnesoid-X-receptor (FXR) signaling pathway (AID 743220; active means well fitted activation curve with a large enough effect in the signal ratio in the repeat runs, not every such curve was filed as active; the % refers to the signal ratio). In a few lines:
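FXR-UAS-bla HEK 293T cells carrying a UAS-driven beta-lactamase reporter were plated for 5 h at 37C/5% CO2, then exposed to DMSO-dissolved Tox21 10K compounds for 16 h at 37C. A LiveBLAzer B/G FRET substrate was loaded for 2 h at room temperature before fluorescence reading.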

Results filed as inconclusive are left out. The source holds several records for some structures; these can differ, active in one and inactive in another. Calls of active or inactive are those of the source. Unless noted, the call rests on the fitted dose curve; in most records, active means well fitted curve in the direction sought with a large enough effect in the repeat runs; inconclusive means weak or mixed curves; inactive means no such curve, though single readings can be large; an effect the other way counts as inactive or inconclusive.

Chain of Retinoic acid receptor RXR-alpha (Homo sapiens) (P19793 whole entry, looked up): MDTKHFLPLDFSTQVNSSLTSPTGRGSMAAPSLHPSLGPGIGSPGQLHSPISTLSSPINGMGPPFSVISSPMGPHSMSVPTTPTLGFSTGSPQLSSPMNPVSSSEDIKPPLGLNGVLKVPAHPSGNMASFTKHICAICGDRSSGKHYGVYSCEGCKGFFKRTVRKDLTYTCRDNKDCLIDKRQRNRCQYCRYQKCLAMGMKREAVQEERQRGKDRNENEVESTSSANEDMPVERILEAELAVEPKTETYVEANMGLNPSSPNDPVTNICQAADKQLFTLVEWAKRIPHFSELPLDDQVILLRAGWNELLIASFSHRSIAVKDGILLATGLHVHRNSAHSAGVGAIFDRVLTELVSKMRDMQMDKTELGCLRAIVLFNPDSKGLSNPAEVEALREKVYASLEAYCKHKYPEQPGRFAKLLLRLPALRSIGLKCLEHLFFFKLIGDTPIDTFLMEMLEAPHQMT
Chain of Peroxisome proliferator-activated receptor delta (Homo sapiens) (Q03181 whole entry, looked up): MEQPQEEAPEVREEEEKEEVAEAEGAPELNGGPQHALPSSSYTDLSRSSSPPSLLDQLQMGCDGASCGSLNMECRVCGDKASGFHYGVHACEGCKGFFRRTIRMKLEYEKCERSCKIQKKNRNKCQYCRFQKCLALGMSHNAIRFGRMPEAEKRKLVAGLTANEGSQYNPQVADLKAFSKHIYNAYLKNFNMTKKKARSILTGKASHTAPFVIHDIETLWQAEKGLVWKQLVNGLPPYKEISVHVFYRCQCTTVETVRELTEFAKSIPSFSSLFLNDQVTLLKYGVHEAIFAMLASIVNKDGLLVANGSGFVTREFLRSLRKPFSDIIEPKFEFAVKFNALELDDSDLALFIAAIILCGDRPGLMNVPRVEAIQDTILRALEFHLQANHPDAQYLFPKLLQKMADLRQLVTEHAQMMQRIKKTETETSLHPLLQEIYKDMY
Chain of Bile acid receptor (Homo sapiens) (Q96RI1 whole entry, looked up): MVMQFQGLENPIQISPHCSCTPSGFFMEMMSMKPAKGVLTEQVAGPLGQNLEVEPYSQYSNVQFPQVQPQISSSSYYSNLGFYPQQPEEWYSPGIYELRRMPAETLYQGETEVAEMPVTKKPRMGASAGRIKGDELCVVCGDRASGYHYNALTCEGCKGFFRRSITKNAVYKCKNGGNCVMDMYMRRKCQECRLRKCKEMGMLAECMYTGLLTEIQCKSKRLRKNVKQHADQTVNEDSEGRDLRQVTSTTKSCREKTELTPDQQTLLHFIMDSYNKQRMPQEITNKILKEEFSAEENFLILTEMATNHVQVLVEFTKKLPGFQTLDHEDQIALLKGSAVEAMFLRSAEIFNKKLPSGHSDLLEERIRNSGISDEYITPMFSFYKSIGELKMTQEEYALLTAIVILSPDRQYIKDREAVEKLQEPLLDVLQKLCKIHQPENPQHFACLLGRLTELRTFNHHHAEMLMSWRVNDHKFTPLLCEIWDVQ

Regarding `COC(=O)/C=C/c1ccccc1`, the Potency result in experiment [1], in experiment [2], in experiment [3], in experiment [4], in [5] and in experiment [6] was “inactive” throughout. Further, the Potency result in [7], in experiment [8], in experiment [9], in experiment [10], in experiment [12] and in experiment [13] was “inactive” in each case. For the same molecule, the Potency result in experiment [14], in experiment [15], in [16], in experiment [17] and in experiment [18] was “inactive” each time. In [11], the molecule was called inactive.

For the molecule `C=C(C)C(=O)O`, the Potency entry in experiment [1], in experiment [2], in experiment [3], in experiment [4], in experiment [5] and in [6] was “inactive” each time. The Potency entry in experiment [7], in experiment [8], in experiment [9], in experiment [10], in experiment [12] and in experiment [13] was “inactive” each time. The Potency result in [14], in [15], in experiment [16], in experiment [17] and in [18] was “inactive” in each case. Further, the outcome in experiment [11] was inactive.

Turning to `CC(C)CCOC(=O)c1ccc(N(C)C)cc1`, the Potency result in [1], in experiment [2], in experiment [3], in experiment [4], in experiment [5] and in experiment [6] was “inactive” throughout. Also, the Potency entry in [7], in experiment [8], in [9], in experiment [10], in [12] and in experiment [13] was “inactive” throughout. Besides, the Potency entry in experiment [14], in experiment [15], in experiment [16], in experiment [17] and in experiment [18] was “inactive” throughout. Moreover, in experiment [11], the outcome was inactive.

In the case of `N[C@@H]1CONC1=O`, the Potency entry in experiment [2], in [19], in experiment [4], in experiment [20], in experiment [5] and in [6] was “inactive” throughout. Besides, the Potency result in experiment [7], in experiment [8], in experiment [10], in [12], in [13] and in experiment [14] was “inactive” each time. In addition, the Potency result in experiment [15], in [16], in experiment [17] and in experiment [18] was “inactive” throughout. Further, the call in [11] was inactive.

For `CCC[C@H](N[C@@H](C)C(=O)N1[C@H](C(=O)O)C[C@@H]2CCCC[C@@H]21)C(=O)OCC`, the Potency result in experiment [1], in experiment [2], in experiment [19], in experiment [4], in experiment [20] and in experiment [5] was “inactive” throughout. The Potency entry in [7], in [8], in experiment [9], in experiment [10], in experiment [12] and in experiment [13] was “inactive” each time. Also, the Potency result in experiment [14], in [15], in experiment [16], in experiment [17] and in experiment [18] was “inactive” throughout. For the same molecule, the molecule was called inactive in [11].

Take `Cc1ccnc2c1NC(=O)c1cccnc1N2C1CC1`: the Potency result in experiment [1], in experiment [2], in experiment [3], in experiment [19], in experiment [4] and in [20] was “inactive” each time. Also, the Potency result in experiment [5], in [6], in experiment [7], in [8], in [9] and in experiment [10] was “inactive” in each case. In addition, the Potency entry in [12], in [13], in [14], in [15], in [16] and in [18] was “inactive” throughout. In addition, in [11], the call was inactive. For the same molecule, in experiment [17], the Potency was 11.4 µM (active) and inactive.

Consider `c1ccc2c(c1)CCCC2C1=NCCN1` (stereo not drawn), for which the Potency result in [1], in experiment [2], in experiment [3], in experiment [19], in experiment [4] and in experiment [20] was “inactive” in each case. Moreover, the Potency result in experiment [5], in experiment [6], in experiment [8], in experiment [9], in experiment [10] and in experiment [12] was “inactive” in each case. Moreover, the Potency result in [13], in [14], in experiment [15], in experiment [16], in experiment [17] and in [18] was “inactive” each time. Besides, the call in experiment [11] was inactive.

The values are drawn from PubChem BioAssay (Tox21).
